D1 ag = Allosteric Agonists of the Human D1 Dopamine Receptor: qHTS. D(1A) dopamine receptor (Homo sapiens), P21728. HEK293 T-REx D1 cells, calcium flux, agonist mode. activation, % at 2 µM. hit rate 1% among 360,000; in the data active = activation above about 30%; note: 0% is about no effect
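Tetracycline-induced HEK293 TREx D1 cells, force-coupled to calcium signalling, were dye-loaded with a no-wash calcium kit. Compound was pin-added after a 10 s baseline. Fluorescence was read kinetically at 1 cycle/s for 180 s, with calcium rises flagged as agonism.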
ERG-DNA inh = qHTS for Small Molecule Inhibitors of the ERG Ets/DNA interaction; fluorescence polarization, His-ERG Ets domain / labelled DNA; Potency, µM (titrated, usually from 76.9 µM), inactives show at the highest dose FP activity, negative = inhibition, actives largely listed as inhibitors; Transcriptional regulator ERG (Homo sapiens), P11308; hit rate 0.028% among 370,000; active = well fitted inhibition curve with a large enough effect in the polarisation, with a control signal flat; inconclusive = small, poorly fitted or top-dose-only effect, or effect the other way, or a change in a side signal; inactive = no such curve, though single readings can be large or run the other way; the % refers to the polarisation;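 note: polarization taken with two DNA probes labelled with fluorescein and Texas red; potency is the fitted concentration of half-maximal effect; % of control where 0% means no effect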
Target sequence (P11308 whole entry, looked up, the tested form may be a part): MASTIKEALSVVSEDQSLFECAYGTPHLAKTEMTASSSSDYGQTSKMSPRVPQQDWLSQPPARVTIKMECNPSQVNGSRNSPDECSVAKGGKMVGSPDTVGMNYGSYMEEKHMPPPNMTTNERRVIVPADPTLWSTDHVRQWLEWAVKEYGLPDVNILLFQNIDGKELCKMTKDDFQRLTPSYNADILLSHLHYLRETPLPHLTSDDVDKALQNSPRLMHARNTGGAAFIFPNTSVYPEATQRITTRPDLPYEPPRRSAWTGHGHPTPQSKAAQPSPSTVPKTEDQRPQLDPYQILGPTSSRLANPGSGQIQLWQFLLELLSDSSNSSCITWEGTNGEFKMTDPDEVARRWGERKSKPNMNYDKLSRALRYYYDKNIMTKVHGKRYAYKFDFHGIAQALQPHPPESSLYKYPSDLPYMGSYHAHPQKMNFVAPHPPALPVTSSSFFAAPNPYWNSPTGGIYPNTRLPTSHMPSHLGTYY
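His-tagged ERG Ets domain (1 uM in the protein solution; 300mM KCl, 50mM Tris-HCl, 1mM EDTA, 1mM DTT, pH 7.5) received compound, then a probe mix of 5 nM fluorescein-DNA and 100nM Texas-615-DNA. Fluorescence polarization was read for both dyes.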
D1 potentiator = Potentiators of Human D1 Dopamine Receptor: qHTS; D(1A) dopamine receptor (Homo sapiens), P21728; HEK293 TREx D1 cells, calcium flux, dopamine EC20 potentiation; potentiation, % at 10 µM; hit rate 0.036% among 360,000; in the data active = potentiation above about 30%; note: 0% is about no effect
DRD3 agonist = qHTS of D3 Dopamine Receptor Agonist: qHTS | D3R DiscoveRx beta-arrestin cells, luminescence, 90 min | D(3) dopamine receptor (Homo sapiens), P35462 | max activation, % | hit rate 0.58% among 410,000; in the data active = max activation above about 30%; note: 0% is about no effect
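Cells at 1500/well, incubated overnight, then treated with pinned compounds (dopamine as control) for 90 min at 37 degrees C. DiscoveRx reagent added for 30 - 60 minutes at room temperature; luminescence read.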
DRD3 antagonist = qHTS of D3 Dopamine Receptor Antagonist: qHTS; D(3) dopamine receptor (Homo sapiens), P35462; hit rate 2.5% among 360,000; AID 652054, 2013; max response, negative = inhibition, %; D3R cells, DiscoveRx beta-arrestin luminescence, antagonist mode; stronger effect = lower value; in the data active = max response below about -50%; inconclusive = no clear call, values can overlap the other calls; note: % is set by controls: 0 for no effect and ±100 for the full control effect
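Cells plated overnight at 1500 cells/well, then exposed to library compounds with dopamine controls for 90 minutes at 37 degrees C. DiscoveRx reagent added for 30–60 minutes at room temperature; luminescence read, quantitative HTS format.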
D1 antagonist = Antagonist of Human D 1 Dopamine Receptor: qHTS | activity change, negative = inhibition, % at 10 µM | AID 504652, 2011 | D(1A) dopamine receptor (Homo sapiens), P21728 | HEK293 TREx D1 cells, calcium flux, dopamine EC80; stronger effect = lower value | hit rate 3.2% among 360,000; in the data active = activity change below about -30%; note: % is set by controls: 0 for no effect and ±100 for the full control effect
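After overnight tetracycline induction at 30 C, force-coupled D1 HEK293 cells took up a no-wash calcium dye at room temperature. Compounds were added and monitored 180 s, and the response to EC80 dopamine was then recorded.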
An asterisk follows results filed as active; u = inconclusive; x = not tested or not shown; ! = not active in a repeat. Only some compounds are listed: those with a hit (about 6.1% of all), similar ones and a draw of the others.

SMILES	D1 ag	ERG-DNA inh	D1 potentiator	DRD3 agonist	DRD3 antagonist	D1 antagonist
CC(=O)Nc1ccc(/C=N/NC(=O)CCN2CCN(c3ccccc3)CC2)cc1	-0.5	5.3%	-6.5	-4.0	-83.9*	-20.4
CCOC(=O)C1(CCc2ccccc2)CCN(C(=O)CN2C(=O)CSC2=O)CC1	47.7*	8.8%	2.4	5.4	9.8	-13.5
O=[N+]([O-])c1cc(Br)c(O)c(/C=N/Nc2nnnn2-c2cccc3ccccc23)c1	20.6	-1.5%	-1.7	-52.8	-85.5*	-20.3
COc1cc(CN2CCN(c3cccc(C)c3C)CC2)cc(OC)c1O	2.4	4.1%	-3.6	-38.1	u	-28.0
Cc1ccccc1Cn1c(C)c(C(=O)NCc2cccc(Cl)c2)sc1=O	x	x	x	-3.7	-53.4*	x
CCOc1cccc(CN2CCCC(N3CCN(c4cccc(Cl)c4)CC3)C2)c1O (stereo not drawn)	2.8	8.6%	0.2	24.0	-23.5	1.1
COc1ccc(Cn2c(=O)[nH]c3cc(C(=O)NC4CCN(Cc5ccccc5)CC4)ccc32)cc1	2.7	15.9%	6.2	-16.2	-66.8*	19.0
O=C(Oc1ccc(Cl)c2cccnc12)N1CCCCCC1	1.2	-1.5%	-9.3	-6.8	-0.1	-4.9
Cc1ccc(C(=O)/C=C/c2ccc(-c3ccc(C)cc3)o2)cc1	7.1	9.8%	-1.4	-1.8	-13.1	0.8
O=C(CSc1nc2[nH]c(=O)cc(O)c2s1)Nc1cc(Cl)cc(Cl)c1	-0.4	0.6%	-4.2	3.8	4.2	5.2
CCCCCC(=O)Nc1ccc(N2CCN(CC)CC2)c(Cl)c1	2.6	1.3%	-12.2	-30.6	u	-52.1*
N#CC1CC(c2ccccc2)Nc2cc(Cl)ccc2N1 (stereo not drawn)	18.5	1.8%	-5.3	2.2	-3.7	-89.9*
Oc1[nH]c(=S)sc1/C=C1\C(c2ccccc2)=Nc2ccccc21	37.5*	-1.9%	-7.5	-2.1	u	0.1
Cc1cc(-c2ccc(S(=O)(=O)Nc3cccc(C(F)(F)F)c3)s2)on1	6.7	-7.2%	-2.2	-21.4	x	-11.1
NC(=O)c1nsc(C(=O)N(Cc2ccc(F)cc2)C(C(=O)NCC2CCCO2)c2ccc(F)cc2)c1N (stereo not drawn)	-0.8	-4.1%	-5.1	-10.9	u	-7.2
Cc1ccc(F)cc1NC(=O)Cn1c(=O)nc(-c2ccccc2F)c2cc(Cl)ccc21	-0.4	2.6%	-0.5	-0.8	x	19.7
CCCCCN(C(=O)CCC(=O)OCc1cccc(C)c1)c1c(N)n(CCCC)c(=O)[nH]c1=O	2.2	-16.6%	2.4	-1.9	21.8	1.4
COc1ccc(Nc2cc(C)nc3ccccc23)cc1	1.7	1.5%	-2.6	-6.1	9.0	1.2
O=S(=O)(c1ccc(Cl)cc1)N1CCN(Cc2ccc(O)c3ncccc23)CC1	1.3	5.6%	6.3	-7.9	-11.5	-6.1
CC1(Oc2cnc(Cl)c3ccccc23)CCN(Cc2ccc(-c3ccccn3)cc2)C1 (stereo not drawn)	x	x	x	-2.3	-0.5	x
COc1ccc(-c2nnc(Nc3nc4c(OC)cccc4s3)o2)c(OC)c1	-2.3	x	-0.1	-3.6	-68.0*	1.5
CC(C)NC(=O)NC(=O)COC(=O)c1c2c(nc3ccccc13)CCC2	1.3	-11.5%	-7.3	35.5*	82.8	-1.0
CCCNC(=O)c1nnsc1S(=O)c1ccc(Cl)cc1 (stereo not drawn)	2.2	13.7%	-0.8	-21.4	-77.9*	19.7
COc1nccnc1NS(=O)(=O)c1ccc(NC(=S)NC(=O)c2ccccc2F)cc1	2.4	10.4%	-1.5	-11.2	13.1	-1.2
Cc1c(C(=O)c2ccc(Cl)c(Cl)c2)cnc2cc3c(cc12)OCO3	2.5	-4.1%	0.7	2.2	-55.8*	1.6
SMILES	D1 ag	ERG-DNA inh	D1 potentiator	DRD3 agonist	DRD3 antagonist	D1 antagonist
N=C1N(c2ccccc2)C(=S)C(=Nc2ccccc2)N1c1ccccc1	x	2.3%	x	-10.6	-61.3*	x
CCCCNCc1cc(Br)c(OCC(=O)N2CCOCC2)c(OC)c1	-1.5	4.0%	6.0	0.2	16.7	1.3
O=C(NCCN1CCC(n2c(=O)[nH]c3ccccc32)CC1)c1ccc(Cl)cc1Cl	x	x	x	-15.4	-91.6*	x
C=CCN1C(=O)CSc2ccc(C(=O)NCc3cccs3)cc21	3.8	2.3%	-3.0	5.8	12.6	-21.2
CCc1nc2c(OCc3ccccc3C)cccn2c1N(C)C(=O)CC(C)C	x	x	x	-6.6	0.0	x
CN1CCN(Cc2cc(=O)oc3cc4c(cc23)CCC4)CC1	4.2	4.2%	-0.8	-8.3	u	-5.7
COc1ccc(N2CC(NC(=O)COc3ccc(F)cc3)CC2=O)cc1OC (stereo not drawn)	86.0*	-10.2%	3.0	-1.7	x	x
Cn1cncc1C#Cc1ccc(N2C(c3ccsc3)=Cc3ccc(F)cc3C2c2c[nH]c3ccccc23)cc1 (stereo not drawn)	x	x	x	6.0	38.3	x
CC1Sc2ccc(S(=O)(=O)N3CCC(C(=O)NCc4ccco4)CC3)cc2NC1=O (stereo not drawn)	1.6	0.3%	-0.3	2.6	-3.2	-13.4
COc1ccccc1N1CCN(CC(O)COc2ccc3c(C)cc(=O)oc3c2)CC1 (stereo not drawn)	0.3	4.2%	-5.7	-21.9	-77.2*	-19.3
COc1cc(C=C2C(=O)C=CC2=O)ccc1O	x	x	x	-19.5	-135.8*	x
Cc1cccc(CN2C(=O)c3ccccc3S(=O)(=O)c3ccc(C(=O)N(C)Cc4ccccc4)cc32)c1	3.2	-5.0%	-1.9	3.0	x	-3.8
Cc1ccccc1CN(C)C(=O)COC(=O)CSc1ccc([N+](=O)[O-])cc1	14.4	1.1%	-5.3	-1.2	24.1	-32.8*
CCCCC(c1nnnn1CC1CCCO1)N1CCN(c2ccccc2)CC1 (stereo not drawn)	4.3	-3.0%	-5.4	-3.5	7.7	-2.0

Bioassay records as filed in PubChem BioAssay.
